Compound activity: PubChem, National Center for Advancing Translational Sciences (NCATS)
ELG1 genotoxic: inducers of genotoxicity in HEK293T ELG1-luciferase cells | Potency, µM (titrated, usually from 46 µM), inactives show at the top dose activity change, positive = activation, usual class: activators | 330,000 tested, 1.3% active | HEK293T ELG1-luciferase reporter, luminescence, 16 h | AID 504466; also: % of control where 0% means no effect; nearly all actives have a fitted effect of over 60% in size
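Screening used a luciferase reporter fused to human ELG1 in HEK293T cells. Luminescence was read on a CCD plate imager after 16 hr exposure and 30 min ONE-Glo incubation.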
SMN2 splice enh: increases expression of the SMN2 splice variant; HEK293 SMN2-luciferase splicing reporter, luminescence, 30-36 h; Potency, µM (doses to about 46.1 µM), for the others: at the highest dose activity change, positive = activation, actives largely listed as activators; 210,000 tested, 2.8% active; also: % of control where 0% means no effect; nearly all actives have a fitted effect of over 55% in size
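HEK293 cells carry an SMN2 […]–luciferase reporter in which exon 7 inclusion puts luciferase in frame. Cells were plated 10-12 h before compound addition, then incubated 30-36 h at 37C. ONE-Glo luminescence was read; sodium butyrate at 4.5 mM final served as control.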
NPC1 promoter act: activators of NPC1 promoter. Huh7 NPC1 promoter luciferase reporter, 24 h. Potency, µM (highest dose often 9.22 µM), for inactives: top-dose activation, most hits filed as activators. 320,000 tested, 2.4% active. AID 485313; also: % of control where 0% means no effect; nearly all actives have a fitted effect of over 60% in size
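Luminescence from an NPC1 promoter-driven luciferase reporter in stably transfected Huh7 cells was measured after 24 h compound treatment at 37 °C, followed by 10 min ambient incubation with luciferase detection reagent.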
FLuc modulator: counter-screen for miR-21 project: firefly luciferase inhibitors or activators | P08659 | purified FLuc, Km substrates, luminescence inhibition | Potency, µM (titrated, usually from 57.5 µM), for the others: top-dose activity change, negative = inhibition, hits mostly inhibitors | 360,000 tested, 6.9% active | AID 588342;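 also: plate controls were vehicle for no effect and reference inhibitor for full effect; nearly all actives have a fitted effect of over 55% in size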
Target sequence (P08659 whole entry, looked up): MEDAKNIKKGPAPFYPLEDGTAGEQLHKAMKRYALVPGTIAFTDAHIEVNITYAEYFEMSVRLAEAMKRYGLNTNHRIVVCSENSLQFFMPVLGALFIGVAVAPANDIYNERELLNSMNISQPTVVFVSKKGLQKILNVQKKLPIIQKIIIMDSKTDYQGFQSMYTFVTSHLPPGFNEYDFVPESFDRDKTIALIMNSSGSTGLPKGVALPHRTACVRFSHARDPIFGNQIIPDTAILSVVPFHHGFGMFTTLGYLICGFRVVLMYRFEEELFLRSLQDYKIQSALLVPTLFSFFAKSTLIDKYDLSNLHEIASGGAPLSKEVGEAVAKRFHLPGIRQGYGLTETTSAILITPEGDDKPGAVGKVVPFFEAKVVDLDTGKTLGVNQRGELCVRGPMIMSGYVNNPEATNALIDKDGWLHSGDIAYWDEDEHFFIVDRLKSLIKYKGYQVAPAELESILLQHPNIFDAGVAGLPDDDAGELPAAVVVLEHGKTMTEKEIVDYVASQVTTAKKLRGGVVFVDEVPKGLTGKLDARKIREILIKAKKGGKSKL
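Biochemical qHTS of compounds, final roughly 60 µM downward over six points, against 10 nM purified firefly luciferase using Km concentrations of substrates (10 uM D-luciferin, 10 uM ATP) in Tris acetate pH 7.5 buffer; luminescence output.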
Rab9 prom act: activators of Rab9 promoter; Potency, µM (series often up to 9.22 µM), for inactives: at the highest dose activation, negative = inhibition, hits mostly activators; Huh7 Rab9 promoter-luciferase reporter, luminescence, 24 h; 320,000 tested, 2.8% active; also: % of control where 0% means no effect; nearly all actives have a fitted effect of over 60% in size
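Stable Rab9-luc Huh7, 1500 cells/well, 2 h settle; cmpd in DMSO, 24 h, 37 °C/5% CO2; luciferase reagent 10 min RT; luminescence.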
Starred values were filed as active, the others as inactive; u = inconclusive; x = no result given; [ ] = remark or other dose. Only some compounds are listed: those with a hit (about 7.4% of all), similar ones and a draw of the others. Calls follow the shape of the dose curve; as a rule, active = well fitted curve in the direction sought with a large enough effect; inconclusive = small, poorly fitted or top-dose-only effect, or another doubt; inactive = no such curve, though single readings can be large; an effect the other way counts as inactive or inconclusive. Potency is read from the fitted curve at half-maximal effect.

SMILES | ELG1 genotoxic | SMN2 splice enh | NPC1 promoter act | FLuc modulator | Rab9 prom act
CN(C)CCCN(C(=O)C1COc2ccccc2O1)c1nc2cc3c(cc2s1)OCO3 (stereo not given) | 3% | x | -5% | 0% | -1%
O=C(Oc1ccc(-c2ccccc2)cc1)N1CCOCC1 | u | u | 2.8µM* | 21µM* | 2µM*
CCOC(=O)c1c(S(=O)(=O)NCC(=O)Nc2ccc(C)c(N(C)C)c2)c(C)n(C)c1C | x | x | x | -7% | x
Cc1cccc(Nc2nn3c(=O)c4ccccc4nc3s2)c1 | 9% | 7.9µM* | 4µM* | u | u
O=C(c1ccccc1)c1ccc2cc(O)ccc2c1 | u | x | u | 15µM* | u
CCOC(=O)c1ccc(NC(=O)c2cc3cc(C)ccc3n2C)cc1 | x | x | x | 3% | x
COc1ccc(-c2csc(Nc3cccc(C)n3)n2)cc1 | 4.6µM* | x | 0.89µM* | 2.7µM* | 0.89µM*
CCCCCCCCN | x | -31% | x | x | x
O=C(N/N=C/c1ccc(N2CCOCC2)cc1)c1cccs1 | u | 11µM* | 2.8µM* | 8.5µM* | u
O=C1N/C(=C\c2ccc(O)cc2)C(=O)c2ccccc21 | u | -8% | -17% | 1.2µM* | 0%
CCCCCn1c(NCc2ccccc2OC)nc2ccccc21 | x | 2% | x | -18% | x
O=C(N/N=C/c1ccncc1)c1cccc(N/N=C/c2ccncc2)c1 | -2% | u | 3.5µM* | 11µM* | u
CN1CCN(C(=O)c2cc([N+](=O)[O-])cc([N+](=O)[O-])c2)CC1 | -7% | x | -1% | -4% | 3%
COc1ccc(C2CN=NC23CCc2ccccc2C3=O)cc1 (stereo not given) | 2% | x | -3% | 17µM* | 1%
CCOc1ccc(-c2csc(NC(=O)c3cccc(N4C(=O)CCC4=O)c3)n2)cc1 | -2% | x | -4% | 9.5µM* | -6%
Cc1ccc(CCC(=O)Nc2ccccc2F)s1 | 10µM* | u | u | 7.6µM* | u
O=C(Nc1ccccc1C(=O)NCCCN1CCOCC1)c1ccc(F)cc1F | 3% | x | -1% | 0% | 4%
O=[N+]([O-])c1cc2c(cc1/C=N/Nc1nc(Nc3ccccc3)nc(N3CCCCC3)n1)OCO2 | 9% | -5% | 19% | 2.1µM* | 25%
COc1ccccc1N1CCN(c2csc3ccccc3c2=O)CC1 | x | x | x | 11µM* | x
Cc1ccc(C(=O)O)cc1NC(=O)c1nsc2ccccc12 | x | 18% | x | u | x
Cc1cc(C)cc(NC(=O)Cn2ncn3c(cc4ccccc43)c2=O)c1 | 6% | -3% | -1% | -2% | -5%
O=CNc1ccc(S(=O)(=O)NCc2ccccc2)cc1 | 1% | -9% | -2% | 5% | -2%
O=C(N/N=C/c1ccccc1F)c1cccc(NC(=O)c2ccccc2Cl)c1 | 7% | x | 19% | 13µM* | 17%
Cc1ccccc1Cn1cc(NC(=O)c2cc(-c3ccc(Cl)cc3)on2)cn1 | x | -3% | x | 6% | x
O=C(Nc1nc2ccccc2[nH]1)c1ccc(Cl)cc1 | u | x | 0.32µM* | 0.43µM* | 0.32µM*
SMILES | ELG1 genotoxic | SMN2 splice enh | NPC1 promoter act | FLuc modulator | Rab9 prom act
O=C(Nc1ccnn1C1CCN(Cc2ccccc2OC(F)F)CC1)c1cccnc1 | 2% | x | 1% | 0% | -1%
CC(=Nc1cccc(C)c1)c1sc2ccccc2c1O | 9.2µM* | 13µM* | 20% | 3µM* | u
O=C(/C=C/c1ccccc1)OCC(=O)c1c[nH]c2ccccc12 | -2% | x | x | x | x
COc1ccccc1CN1CCCC2(CCNCC2)C1 | x | -3% | x | x | x
O=C(NCCS(=O)(=O)NC1CCCC1)c1ccccc1 | 1% | x | 3% | 2% | 1%
CCN(CC)CCNC(=O)c1[nH]c2ccc(OCc3ccccc3)cc2c1C | 0% | -36% | -2% | -2% | -11%
Cc1ccc(-n2c(=O)c3ccc(C(=O)NCc4ccccc4Cl)cc3n(Cc3cccc(F)c3)c2=O)cc1 | x | -1% | x | 1% | x
COC(=O)c1ccccc1NC(=O)CNc1ccc(F)c(S(=O)(=O)N2CCOCC2)c1 | -1% | x | -1% | -1% | 1%
Cc1ccc(-c2ccnc(-c3ccc(O)cc3)n2)cc1 | u | 19% | 8% | 21µM* | 22%
CCOc1ccc(C(=O)OCC(=O)Nc2ccc3c(c2)OCCO3)cc1OC | 6% | x | -6% | -1% | 3%
COc1ccc2c(c1OC)C(=O)N(c1cccc(C)c1)C2 | 2.1µM* | 14µM* | 1.4µM* | 1.5µM* | 1.4µM*
CCc1ccc(-c2csc(-c3c[nH]c4ccccc34)n2)cc1 | u | 13µM* | 2.5µM* | 21µM* | 1.1µM*
O=C1Nc2cc(Cl)c(Cl)cc2N(O)N1c1cccc(Cl)c1 | 2% | 26% | 0% | -19% | -7%
COc1ccc(-c2cc(C(F)(F)F)nc(-n3ccnc3C)n2)cc1 | -6% | -20% | 0% | 2% | 1%
COc1cc(OC)c2c(C)c(CC(=O)NCc3ccccc3OC)c(=O)oc2c1 | x | 3% | x | -3% | x
Fc1cccc(/C=N/Nc2ncnc3nc[nH]c23)c1 | -2% | 10µM* | u | 19µM* | 3.5µM*
COc1cc(/C=N/NC(=O)CSc2ccccn2)ccc1O | 3% | x | -5% | u | 15%
COc1ccc(O)c(/C=N/N2CCCCC2)c1 | u | x | 3.2µM* | 9.5µM* | 2µM*
COC(=O)C1=C(CSc2nncn2C)NC(=O)NC1c1cc(C)ccc1C (stereo not given) | -2% | 17% | -4% | 0% | -5%
Cc1cccc(CCNS(=O)(=O)c2ccc3c(c2)CCN3C(=O)CCC(=O)O)c1 | 1% | x | -5% | 0% | 0%
O=c1oc(-c2ccccc2NS(=O)(=O)c2ccc(F)cc2)nc2ccccc12 | -3% | x | -2% | 1% | -1%
O=C(Nc1ccc2nc(-c3ccc4nc[nH]c4c3)[nH]c2c1)c1cccs1 | -1% | -7% | -1% | 21µM* | -3%
Cc1ccc(SCc2nc3ccccc3n2CC(=O)Nc2ccccc2)cc1 | -1% | 6% | -3% | 15µM* | 4%
O=C(/C=C/c1ccccc1F)c1ccoc1 | -1% | 1% | -4% | 12µM* | 4%
O=C(NCCN1C(=O)C2C3C=CC(C3)C2C1=O)Nc1ccc(Br)cc1 (stereo not given) | 8.2µM* | 11µM* | 3.2µM* | 11µM* | 2.2µM*
CCCCN(CC)CCNC(=O)CCC(=O)Nc1ccc2nc(N3CCN(C)CC3)cc(C)c2c1 | 6% | -11% | 8% | -4% | -3%
COc1ccc(N2CCN(C(=O)c3cc(-c4cccs4)nc4ccccc34)CC2)cc1 | -14% | -11% | 1% | u | -1%
